Experimental findings from PubChem BioAssay AID1578 (Sanford-Burnham Center for Chemical Genomics, 2009) are described below.

Out of some 290,000 compounds screened, about 3,000 (1%) were called active. This is one part of a sample in which actives are shown more often than they occur. No stated cut-off is given here; in the data, active means inhibition mostly above about 36% (no sharp cut-off); inactive means mostly below about 34%.

This experiment is described as follows: inhibition of NOD1-driven NF-kB reporter – cell-based, luminescence, uHTS, primary screen (AID 1578).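 Further: HEK-293T reporter cells stimulated with the NOD1 agonist gamma-tri-DAP.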 The note with it: NOD1-driven NF-kB luciferase reporter cells, at 4 µM, active compounds read high. A general note: In a reporter assay the amount or activity of a reporter protein is the signal.
The inhibition is the relative decrease from the control value, in per cent. For `COCCCn1c(SCC(=O)Nc2ccc(C(C)=O)cc2)nc2ccccc2c1=O`, the inhibition was -25.3% (inactive).
As to `CC(=O)NC(C)c1ccc(Cl)c(Cl)c1` (configuration not stated), the inhibition is -19.4% (inactive).
With `Oc1[nH]c(N=C2N=c3ccccc3=N2)c2ccccc12` the figure was 42.6% (active); with `CC(C)CC(=O)N/N=C/c1c(N)n(C)c(=O)n(C)c1=O`, -7.7% (inactive); with `COc1ccc(C(=O)N(CCc2ccccc2)Cc2ccccc2)c(OC)n1`, -5.7% (inactive).
With `Cc1cc(NC(=O)CCC(=O)N(CC(=O)NC2CCCC2)c2cccc(F)c2)no1` the figure was -29.1% (inactive).
With `O=C(O)CCC(=O)Nc1ccc(N=Nc2ccccc2)cc1` the figure was -26.1% (inactive); with `COc1cccc(-c2nc(-c3ccncc3)no2)c1`, -5.3% (inactive).
As for `COc1ccc(/C=N/NC(=O)C2C3CCCCC32)cc1OC` (configuration not stated), the inhibition was -9.5% (inactive).
As for `CNC(=O)c1c(NC(=O)c2cccc(C)c2)sc2c1CCC2`, the inhibition was 109% (active).
With `O=C(Nc1nncs1)C1COc2ccccc2O1` (configuration not stated) the figure was -18.9% (inactive); with `CC(=O)N/C(=C\c1ccc(F)cc1)C(=O)OCc1ccccc1`, -8% (inactive).
Consider `COc1ccc(C=O)cc1OC(=O)N1CCOCC1`, for which the inhibition was -9.3% (inactive).
`NS(=O)(=O)c1cccc(NC(=O)COC(=O)CCSc2ccccc2)c1`: the inhibition is -26.8% (inactive).
For `CCCC(=O)NCC(c1cccs1)S(=O)(=O)c1ccc(Cl)cc1` (configuration not stated) the value was -18% (inactive).
In the case of `O=C(Nc1ccccc1)C1=C[C@H](c2csc3ccccc23)C[C@H](OCc2ccc(CO)cc2)O1`, the inhibition was -4.6% (inactive).
For `O=C(O)c1cccc(NC(=S)N/N=C/c2cccc(O)c2)c1` the value was -6.8% (inactive); for `Cc1cc(C)nc(NC2=NCC(=O)N2CCc2c[nH]c3ccccc23)n1`, -8.6% (inactive); for `CCOC(=O)CN1C(=O)S/C(=C/c2ccco2)C1=O`, -37.3% (inactive).
With `CCc1nc(SCC(=O)Nc2ccccc2C(=O)OC)n[nH]1`, the inhibition was -16.5% (inactive).
For `CCn1c(-c2ccccc2)c(C(=O)CCl)c2ccccc21`, the inhibition is 79.5% (active).
In the case of `CCN(CC)c1ccc(/C=N/Nc2nc3ccccc3[nH]2)cc1`, the inhibition was 105% (active).
For `CCOc1ccc(OCc2ccc(C(=O)NC(C)C)o2)cc1` the value was -2.6% (inactive); for `CC(C)(C)c1nnc(N/N=C/c2ccc(Br)cc2)n(N)c1=O`, -33.2% (inactive).
With `COCCN(Cc1cc2cc3c(cc2nc1Cl)OCO3)C(C)=O` the figure was 6.5% (inactive); with `CN(C(=O)c1ccccc1C(=O)OCC(=O)NC(=O)NC(C)(C)C)C1CCCCC1`, -11.4% (inactive).
With `CC1=C(C(=O)OCc2ccccc2)C(c2cccc(Cl)c2Cl)NC(=O)N1CCCCCC(=O)O` (configuration not stated) the figure was 8.9% (inactive); with `Cc1nn(CCC#N)c(N)c1C1(O)C(=O)Nc2c(Cl)cc(Cl)cc21` (configuration not stated), -6.9% (inactive); with `Cc1cc(C(=O)COC(=O)c2ccc(O)cc2)c(C)n1CC1COc2ccccc2O1` (configuration not stated), -9.9% (inactive).
On to `CC(=O)Oc1ccc2nc(/C=C/c3ccccc3)oc(=O)c2c1`, for which the inhibition is -9.3% (inactive).
With `CCCCNC(=O)[C@@H]1CSC2c3ccccc3C(=O)N21` (some centres not stated) the figure was -0.2% (inactive); with `O=[N+]([O-])c1cccc(CN2CCCCCC2)c1`, 82.1% (active); with `O=C(C[n+]1cc(-c2ccc(F)cc2)n2c1CCC2)Nc1nc(-c2ccc(F)cc2)cs1`, 11.7% (inactive).
For `Cc1ccc(C(=O)/C=C/c2ccc(Br)cc2)o1` the value was 21% (inactive); for `COC(=O)c1c(N)sc(Cc2ccccc2)c1C`, -28.7% (inactive).
With `O=C(N/N=C/c1ccccn1)c1ccccc1` the figure was -39% (inactive); with `O=C(O)c1ccc(N/N=C/c2cccc(F)c2)cc1`, -22.9% (inactive).
For `CCCCN(C(=O)/C=C/c1ccc(OCC(C)C)c(OCC)c1)c1c(N)n(CCC)c(=O)[nH]c1=O`, the inhibition was -20.9% (inactive).
For `Cn1c(SCC(=O)NC2CCCCC2)nnc1-c1ccc(N)cc1` the value was -10.1% (inactive); for `CC1CCN(C(=O)c2cc3ccccc3c(=O)o2)CC1`, -21.4% (inactive); for `Cc1cccc(C)c1OCc1nnc(SCC(=O)Nc2ccc(N3CCOCC3)cc2)o1`, 17.6% (inactive).
Regarding `Cc1ccc(N/C(=C\C(=O)c2ccccc2)C(=O)O)cc1`, the inhibition was -33.5% (inactive).
Consider `CN(Cc1ccccc1)S(=O)(=O)c1ccc(Cl)c(C(=O)NCc2ccc3c(c2)OCO3)c1`, for which the inhibition is -8.3% (inactive).
For `CS(=O)(=O)c1ccc(Cl)c(NC(=O)CCl)c1` the value was 43.3% (active).
With `C/C(=N\NC(=O)c1ccccn1)C12CC3CC(CC(C3)C1)C2` the figure was -2.5% (inactive).
Regarding `CC(C)C[C@H](N)c1nnc(SCc2ccc(Cl)cc2)o1`, the inhibition is 20.5% (active).
For `COc1cccc(CNC(=O)CCC2CCCN(C(=O)Cc3ccccc3F)C2)c1` (configuration not stated), the inhibition is -26.2% (inactive).
For the compound `Cc1ccc(SCC(=O)NC2CCCCCC2)cc1`, the inhibition is -50.8% (inactive).
For `CNC(=S)Nc1cccc2[nH]ncc12` the value was -6.5% (inactive); for `CC(=O)Nc1ccc(NC(=O)c2nc(S(=O)(=O)Cc3cccc(C)c3)ncc2Cl)cc1`, 8.3% (inactive); for `O=C1/C(=C\c2cc(Br)cc(Br)c2O)SC(=S)N1Cc1ccccc1`, 73.3% (active).
Take `COc1ccc(S(=O)(=O)NN(C)c2nc(C(F)(F)F)nc3ccccc23)cc1`: the inhibition was -27.6% (inactive).
For `Cc1cc(/C=N/Nc2ccc([N+](=O)[O-])cn2)c(C)n1-c1ccccc1` the value was -31.3% (inactive); for `CCOC(=O)c1[nH]cnc1C(=O)Nc1ccc([N+](=O)[O-])cc1`, -7.2% (inactive).
With `Cc1ccnc(NC(=O)c2ccc(Cl)cc2Cl)n1`, the inhibition is 14.3% (inactive).
For `CC1=Nc2ccccc2/C1=C\c1sc(Nc2ccc(C)cc2)nc1O` the value was 1.1% (inactive); for `Cc1ccc(-c2nnc(OCc3cccnc3)c3ccccc23)cc1`, -11.3% (inactive).
For `Cc1cc(C)nc(NS(=O)(=O)c2ccc(NC(=O)c3ccc4c(c3)OCCO4)cc2)n1`, the inhibition was -42.8% (inactive).
With `CN1CCN(c2ncnc3c2cnn3-c2ccc(Cl)cc2)CC1` the figure was -13.8% (inactive); with `S=c1[nH]nc(C23CC4CC(CC(C4)C2)C3)n1Cc1ccco1`, 1.2% (inactive).
Regarding `O=C(O)c1cccc(NC(=S)N/N=C/c2ccccc2OCc2cccc(Br)c2)c1`, the inhibition was -13.5% (inactive).
For `O=C1NC(=O)C2C1C(c1ccccc1)N1C3C(=O)NC(=O)C3C(c3ccccc3)N21` (configuration not stated) the value was 6.2% (inactive).
